Consider 109 sequences from PubChem BioAssay AID1347426 (Functional Genomics Laboratory (NCATS/FGL), 2020).

The campaign covered roughly 31,000 sequences. About 1,400 (4.5%) were called active. This excerpt belongs to a sample that is enriched for actives. Values without a mark were called inactive.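 Rule for the calls: active = median seed-adjusted z-score above 1 or below -1; inactive = the rest.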

The assay is described as follows: Novel Modifiers of Survival Motor Neuron (SMN) Protein: Gene Identification via Genome-wide siRNA Screen.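 Note: luminescence tracks full-length SMN protein made from the SMN2 reporter.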 The conditions noted are these: HEK293T SMN2-luciferase reporter, siRNA knockdown, 72 h; actives lie on both sides. The source says:
Spinal muscular atrophy (SMA) is the most common neuromuscular autosomal recessive disorder and one of the leading genetic causes of infant death. SMA results from mutations inducing loss of function or deletion in the survival of motor neuron-1 gene (SMN1), leading to deficiency of the survival motor neuron (SMN) protein. Although a second nearly identical gene, SMN2, is retained in humans, its expression primarily produces an aberrantly spliced isoform that is largely unstable and quickly degraded. We performed a genome-wide RNAi screen using a cell-based reporter assay to identify genes and pathways that modulate SMN protein stability. The screen identified over 200 genes that led to the greatest increase or decrease in luciferase expression.
Using HEK293T cells stably expressing a luciferase reporter that combines the promoter and splicing based cassettes in tandem with the major portion of the native SMN2 cDNA with luciferase, we performed a genome-wide RNAi screen to identify modulators of SMN protein levels. Luciferase is expressed when full-length SMN protein is generated with luminescence signal proportional to SMN protein levels. Our luciferase-based reporter assay was used to screen Ambion Silencer Select Human Druggable Genome siRNA library (10418 genes, 3 unique siRNAs per gene) using lipid-based reverse transfection.
Briefly, 1 pmol of each siRNA was spotted to a well of a 384-well plate (Corning, Corning, NY) and 20 microL of serum-free DMEM containing […] of Lipofectamine RNAiMax (Life Technologies, Carlsbad, CA) was then added to each well. Transfected cells were maintained at 37 degrees C in 5% CO2 for 72 hours, 20 microL of ONE-Glo Reagent (Promega) was added to wells for luciferase quantification. Raw luminescence reads were normalized to Ambion(R) Silencer(R) Negative Control #2 siRNA, then log10 transformed. A robust statistical measure of median absolute deviation (MAD) to standardize siRNA activities from each screen. Common Seed Analysis was used to help prioritize clean hits as opposed to those appearing to arise from seed based off-target effects. Candidate modulators were defined as the genes having a MAD score greater than 1.0 or less than -1.0.
As to CAAAGACUCUGGAAUGAAUTT against PRICKLE2, the median seed-adjusted z-score is -1.12 (active).
Then ACCACGCAUUAAAACCAAATT against PRKCE, with 0.568; and CACUAUUCCCAGAUCUUUATT against SMAD5, with -0.701; and GCACUGUGCUCGGAAGUUATT against GLS2, with -0.793.
As for GGGAGAAGGUGAGCAGUAUTT against ZYX, the median seed-adjusted z-score is 0.273.
As for CGAUGCUUGUCAGUCCCAATT against NOTCH4, the median seed-adjusted z-score is -0.384.
With CCAAGGACCUGGUCUGAAATT against CUGBP1, the median seed-adjusted z-score was 0.086.
Then GGAAAGUUGAUUUUUAUGATT against MS4A6E, with -0.341; and GGAAUGCUAUGAUAGACGATT against GNAQ, with -1.23 (active); and GAAAUGUGGUACUAAAGCATT against RALBP1, with -0.0514.
Take AGACCCAGCUAGAUUCUGATT against GPR152: the median seed-adjusted z-score was -0.9.
Then GACUUGCCCUUACUGCAAATT against RNF175, with 0.127; and CAUAGAAGCGGAUACUUAUTT against GALM, with -0.111.
For the sequence AAGUGACUCUAGUCGUUUATT against REM2, the median seed-adjusted z-score was 0.109.
Regarding CAAAAUGCAUUAGCUGAAATT against VIP, the median seed-adjusted z-score was 1.52 (active).
With CGACAAUGUUAAGUUCAUATT against SULT6B1, the median seed-adjusted z-score is 0.
On to GCAAUUACAUUGUACGCUUTT against ETFDH, for which the median seed-adjusted z-score is 0.154.
As for GGAGACAAGCACAAGCUGATT against S100B, the median seed-adjusted z-score was 0.862.
As to CUAUCUCACCAAGAUCUAUTT against PODN, the median seed-adjusted z-score is 0.589.
As to GCUCAAGAGCUUGCACAGATT against SLC25A42, the median seed-adjusted z-score is -1.02 (active).
On to GGAAACGACCUGUCAAAGATT against PHAX, for which the median seed-adjusted z-score is -0.0716.
In the case of GGAUCAUGACCUAUGCUAATT against AKAP3, the median seed-adjusted z-score was 0.0138.
As for UCUUAUUUAUUCUACAUCCTT against TNFRSF6B, the median seed-adjusted z-score was 0.0458.
On to AUGCUGAUCAGGAAAAGUATT against TEX13A, for which the median seed-adjusted z-score is -1.22 (active).
As for CCUCUUACACUUUUCCGAATT against PECI, the median seed-adjusted z-score is -0.0254.
Turning to CGCUGAAACACGUCCAUUUTT against CHAD, the median seed-adjusted z-score is 0.
Take CUCUCUCUGCAACACCUUUTT against SLC39A3: the median seed-adjusted z-score is 0.0298.
Take UGACCUACGAGGAAAUUCATT against PFKFB4: the median seed-adjusted z-score is 0.149.
The same measure for CCUGAAACCUCAGAACUUATT against PFTK2: -1.16 (active); for ACUUGAAUCUUAGCAUUCATT against RAD9A: -0.0564.
As to CGGCCUUCAUCGCAGUACATT against SLC7A5, the median seed-adjusted z-score is 0.00397.
With CCAACUCGGCAAAACCGUUTT against NDUFS3, the median seed-adjusted z-score is -0.54.
In the case of GGACGAGAAAAACUGCUCATT against CORIN, the median seed-adjusted z-score was -0.0274.
Regarding CACUAACUGAUUUACAAGATT against UBE2J1, the median seed-adjusted z-score is -1.2 (active).
On to AGACUAUGAUAGAAUCCCATT against LGI3, for which the median seed-adjusted z-score was -0.0189.
As for GGAACUGCUGCAUUAGAUATT against ITCH, the median seed-adjusted z-score was 0.199.
GAAGAGUGGUACUACCAGATT against BACE2: the median seed-adjusted z-score is 0.0853.
The same measure for CCGUCAAGGUGUAUUUUGATT against PPIB: 0.038; for GAAUAUGAAACAUUCGAUATT against GLRX3: 0.0784.
In the case of UCUUCGAGCAAGAAACUAATT against CD9, the median seed-adjusted z-score was -1.02 (active).
As for GCUUAUUAGCCUCCAAUUUTT against ZSCAN5A, the median seed-adjusted z-score was 0.31.
Turning to CGGUAAUAGCAAUUCAGCATT against HEATR6, the median seed-adjusted z-score was 0.
As for GUCGAGUAUUCAUCCGAGATT against DHX57, the median seed-adjusted z-score is -0.138.
Turning to CACCUACUGUAGAGGUGAATT against GPRC6A, the median seed-adjusted z-score was 0.
As to GGUUCUUCCCGUUGUCUUUTT against TOMM22, the median seed-adjusted z-score was 0.486.
Then UGGUCCGACUGGUACGACATT against TAC1, with 0.0499.
As to GCCUGACCCGUGAGACAAATT against THY1, the median seed-adjusted z-score was -1.1 (active).
As to GGAAACUCGUGGACUAUGATT against BIN2, the median seed-adjusted z-score is 0.205.
As for GAAAGGCUUUGACCAAUCUTT against ZNF319, the median seed-adjusted z-score is 0.256.
As to GUAUGGAGAUCUCUACGGATT against RYR3, the median seed-adjusted z-score was 0.
For CUACCGUGCAAGUUCAUUATT against CD3D, the median seed-adjusted z-score is -0.403.
Then GAACUUCUACUUUAACAAATT against HS3ST1, with 1.21 (active); and GCUUCAUUGUGGACCGGCATT against GALNTL4, with 0; and GGUAUUCCUGUUCAACAAATT against ZNF235, with 0.348.
GGGAGACGAUUGUUCAUCATT against XPA: the median seed-adjusted z-score is 2.03 (active).
The same measure for AGACCGUAAUUAUCGUCCUTT against EDG1: -0.316; for GGGAUAAAUUUGACGUGGATT against SPAG1: 0.413.
As for AACCUAUGCGUAUCCAGUATT against SNRPA, the median seed-adjusted z-score is -2.09 (active).
Turning to ACUGUGAAAUUGGACCAAUTT against RABIF, the median seed-adjusted z-score was 0.
Consider GCUGCUACUUUGAAGUCCATT against FGG, for which the median seed-adjusted z-score is -0.043.
Take CAUUAGCAGUUGUCCCGUUTT against P2RY10: the median seed-adjusted z-score was -0.432.
On to GGACGGAUCUCAAUCGAAATT against CPO, for which the median seed-adjusted z-score was 0.0875.
On to AGAGCAUCCUAAACGACCATT against SMUG1, for which the median seed-adjusted z-score was -1.38 (active).
For AUGUUUCAAUAGAUCCAGATT against LIMD2, the median seed-adjusted z-score is 0.418.
Consider GAAAAUCGAAAGACUAAAATT against UTP11L, for which the median seed-adjusted z-score was -0.755.
Turning to CGUCAGUGCUUCGCAUACATT against ZBTB45, the median seed-adjusted z-score was 0.
Consider CGAUUAGGACUGACAAUAATT against IFT57, for which the median seed-adjusted z-score was -1.1 (active).
On to GGACCGCUACUCUGAGUAUTT against KCNH6, for which the median seed-adjusted z-score is 0.424.
The same measure for CUGCCGCAAUGACAACAAATT against TRIM42: -0.153; for GCAUCGAGCAGGAACAGAATT against ATP2B2: 1.37 (active); for CAUUCGACAUAGAAGAGUUTT against ZNF551: -0.171.
Then GAUUCACAUCGUCAAGAAATT against ZNF317, with 0.087; and GGACUUAAGCGACAACGCATT against RANGAP1, with -0.0379; and GAGCGUACCAAGGAUCUAATT against HDLBP, with -1.18 (active).
On to GCACUCCCAAGAUUGAUAATT against RBPJ, for which the median seed-adjusted z-score was -0.452.
Consider GGAUCGUGGUUGCAGGGAUTT against DNASE1, for which the median seed-adjusted z-score was -0.35.
Turning to CUUCAUAUUUGACACCUAUTT against SLC25A26, the median seed-adjusted z-score was 0.0213.
The same measure for GGAAGACUAUUGGAUAGAATT against ARHGAP18: 0.
As to GACUGGUUAUUACGUCUUATT against SYNJ1, the median seed-adjusted z-score is 0.
With GAGUCAGGACAAGAAGAUUTT against PHPT1, the median seed-adjusted z-score is 1.27 (active).
On to GCAGCUCACUUAAGGCCUATT against VPS18, for which the median seed-adjusted z-score is 0.181.
For GAAGUUUGACCAUGACUUUTT against ACCN5, the median seed-adjusted z-score was 0.227.
Then GGAUGAGCAGUACCAGGCATT against PYCARD, with 0.117.
Then GCUUUGAUUUCACCAACAATT against GCM2, with -0.241.
Then GGACCUACGUUGCAGUUCATT against SUZ12, with -1.65 (active); and CAACAACAAUCAUAGCUGATT against SSBP1, with -0.456; and CAAAUUUCCUGUUAAUCGATT against APPL1, with 0.
For the sequence CCGCCUUUCAAGAACGUAATT against IARS, the median seed-adjusted z-score is -0.198.
The same measure for AGUUACUACCUUAUCCUCATT against POU2F2: 0.163; for GAGUUUCUGUCCAAACUGATT against IL17RA: -1.29 (active).
The same measure for ACAUGUUCCUCACCUUAAATT against SLC6A1: -0.122; for GCUCUGUGCUCUCUAGUGATT against LEFTY1: 0.383.
With GGAAGAUGUUGACAUAUUUTT against ACAT2, the median seed-adjusted z-score is 1.25 (active).
As to ACAGCGCUCUCAAUCCCUUTT against GPR150, the median seed-adjusted z-score was -0.129.
For GCUACUCCCUGAUUCAGAATT against SLC2A7, the median seed-adjusted z-score was -0.0337.
Consider GGUCUUCAGUGAACAGUUUTT against ZNF562, for which the median seed-adjusted z-score is -0.0954.
Regarding GCAACAGCAUUGUCCGUGUTT against LRRN2, the median seed-adjusted z-score is 0.324.
Then GUUGAGGUCUGGUAACAGATT against TMED1, with 0; and GGUUCUAGCUGUCAACAUUTT against AP1G2, with 0.0657; and GCAUGAACAUUACGGAUAUTT against CARS, with 0.
Turning to GGAUAUAAUGAGAUAUGUUTT against ETF1, the median seed-adjusted z-score was -1.12 (active).
For the sequence CGGUGGUGAAUGAAAGUCATT against FKBP14, the median seed-adjusted z-score was -0.455.
As for GAAUCUAUGAGAUGAACAATT against LDB2, the median seed-adjusted z-score was -0.0847.
On to CCAUUCUUCUAGCAACUGATT against DDX47, for which the median seed-adjusted z-score was -0.398.
As to CGCAUUCUCCAGUCGCACATT against KRT81, the median seed-adjusted z-score is -0.0955.
For the sequence GUAUUAUUUUCGUACACGATT against RABL3, the median seed-adjusted z-score is 0.843.
As for GCAAGACCGAAGUAAACUATT against GPX4, the median seed-adjusted z-score was -1.18 (active).
Take CGUCUAUGCCUAUAAAAUATT against ADORA3: the median seed-adjusted z-score was 0.
For the sequence GCAGUGUAAUGGUAUCCGATT against VLDLR, the median seed-adjusted z-score is 0.0487.
